These results are taken from PubChem BioAssay AID492948 (National Center for Advancing Translational Sciences (NCATS), 2010).

Inconclusive results are not listed. The source made the active and inactive calls. Calls come from the whole dose curve; as a rule, active = well fitted activation curve with a large enough effect; inconclusive = small, poorly fitted or top-dose-only effect; inactive = no such curve, though single readings can be large or run the other way.
Potency is the fitted concentration of half-maximal effect.

This assay can be described thus: qHTS Assay for Agonists of the Relaxin Receptor RXFP1: V1B Hit Validation.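 For activation: cAMP accumulation with PDE4 inhibitor Ro 20-1724 present during compound exposure.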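 Note: counter-screen in HEK293 cells expressing V1B rather than RXFP1 for selectivity; nearly all actives have a fitted effect of over 65% in size.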 As to conditions: HEK293 V1B cells, cAMP TR-FRET, 30 min; series mostly up to 115 µM. An excerpt: NIH Chemical Genomics Center [NCGC]
NIH Molecular Libraries Probe Production Centers Network [MLPCN]
Assay Submitter (PI): Alexander Agoulnik
The relaxin hormone is involved in the variety of biological functions in normal tissues and diseases. The role of relaxin is well-established in female reproduction and parturition, mammary gland and endometrial development, maintenance of myometrial quiescence during pregnancy. Relaxin signaling through its G protein-coupled receptor (GPCR) RXFP1 results in ECM remodeling through regulation of collagen deposition, cell invasiveness, proliferation and overall tissue homeostasis. […] Recombinant human relaxin (rhRlx) is currently being tested in clinical trials as a protective agent in congestive heart failure, in treating severe preeclampsia, and as an anti-fibrotic agent in systemic sclerosis.
Upon relaxin binding RXFP1 activation leads to the activation of adenylate cyclase (AC) via Gs. cAMP will activate PKA, which phosphorylates many signaling proteins. Thus, detection of cAMP increase is an easy and reliable indication of relaxin receptor activation. To screen for agonists of the relaxin receptor, a HEK293T cell line stably transfected with RXFP1 was used. RXFP1 activation was assayed by changes in cAMP levels as detected with a time-resolved fluorescence energy transfer (TR-FRET) cAMP detection kit.
This assay measures activation of a cell expressing […], another GPCR targeted by relaxin, to determine the selectivity of compounds for RXFP1.
NCGC Assay Protocol Summary:
This is a cell-based assay for cAMP second messenger response to screen for agonists of the RXFP2 receptor. The assay was conducted in the presence of a PDE4 inhibitor (Ro 20174). The cells were lysed and the cAMP levels were measured with a TR-FRET cAMP kit. Presence of cAMP in the cell lysate disrupts binding between the cryptate-labeled anti-cAMP and d2-labeled cAMP pair, leading to a decrease in the TR-FRET signal. Data were normalized to the controls for basal activity (buffer only) and 100% activity (29 nM porcine relaxin). The EC50 values were determined from concentration-response data modeled with the standard Hill equation
1536-well assay protocol for the HEK293 V1B cAMP assay:
(1) Add 3 ul HEK293 RXFP2 cell culture. 2000 cells/well in DMEM/F12, 10% FBS, 1x Pen/Strep (dispensed offline with MultiDrop Combi).
(3) Add 23 nl compounds in DMSO solution. Final concentration was 0.5 - 58 uM.
(4) Incubate 30 min at 37C, 5% CO2.
(5) Add 1 ul cAMP-d2 in lysis buffer (HTRF cAMP HiRange kit, CisBio).
(6) Add 1 ul anti-cAMP antibody-cryptate in lysis buffer (HTRF cAMP HiRange kit, CisBio).
(7) Incubate 30 min at room temperature.
(6) Detect the assay plate in a ViewLux plate reader (PerkinElmer) with Ex=320 nm, Em1=615 nm and Em2=665 nm.
Keywords: relaxin, RXFP1, RXFP2, G-protein coupled receptor, cAMP, agonist, high throughput screening, MLSMR, MLSCN, NIH Roadmap, qHTS and NCGC
In general terms: qHTS replaces the single test concentration by a dilution series.
With `O=C(O)c1sc2cc(Cl)ccc2c1Cl`, the Potency was 19.4 µM (active).

With `O=c1[nH]c(O)c(N=Nc2ccc([N+](=O)[O-])cc2)c(=O)[nH]1`, the Potency is 17.3 µM (active). As for `Nc1ncc2[nH]cnc2n1`, the Potency was 24.5 µM (active).

For the compound `Cn1c(O)c(N=Nc2cccc(S(=O)(=O)N3CCOCC3)c2)c(=O)n(C)c1=O`, the Potency was 13.8 µM (active).

Take `O=C1OCc2cc(N=Nc3c(O)[nH]c(=O)[nH]c3=O)ccc21`: the Potency was 15.4 µM (active). Take `CCNC(=O)[C@H]1O[C@@H](n2cnc3c(N)ncnc32)[C@H](O)[C@@H]1O`: the Potency was 1.94 µM (active). The entry for `CCC(Oc1cc(Cl)ccc1Cl)C(=O)N1CCC2(CC1)OCCO2` (configuration not stated) is “inactive”.
